Reference: PubChem BioAssay AID623911 (Vanderbilt High Throughput Screening Facility, 2012)
Out of some 2,100 compounds screened, about 770 (37%) were called active. The list shows a part of the results. Unmarked numbers belong to inactive results.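 The calls were made as follows: active = by-eye trace score of 1 for enhancers or -1 for inhibitors, so actives lie on both sides (some results past the limit were not filed as active); inactive = score 0, or 3 fluorescent, or 4 baseline rise.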

biological target: G protein-activated inward rectifier potassium channel 2 (Homo sapiens) + G protein-activated inward rectifier potassium channel 1 (Homo sapiens) (UniProt P48051+P48549); assay: GIRK1/2 thallium flux modulators, retest, confirmation, cell-based, HEK293 rmGlu8/hGIRK1/2, FluoZin-2 (AID 623911); conditions: HEK293 rmGlu8/hGIRK1/2, thallium flux FluoZin-2; actives lie on both sides; glutamate co-added at its EC20 level
Sequence (P48051 whole entry, looked up): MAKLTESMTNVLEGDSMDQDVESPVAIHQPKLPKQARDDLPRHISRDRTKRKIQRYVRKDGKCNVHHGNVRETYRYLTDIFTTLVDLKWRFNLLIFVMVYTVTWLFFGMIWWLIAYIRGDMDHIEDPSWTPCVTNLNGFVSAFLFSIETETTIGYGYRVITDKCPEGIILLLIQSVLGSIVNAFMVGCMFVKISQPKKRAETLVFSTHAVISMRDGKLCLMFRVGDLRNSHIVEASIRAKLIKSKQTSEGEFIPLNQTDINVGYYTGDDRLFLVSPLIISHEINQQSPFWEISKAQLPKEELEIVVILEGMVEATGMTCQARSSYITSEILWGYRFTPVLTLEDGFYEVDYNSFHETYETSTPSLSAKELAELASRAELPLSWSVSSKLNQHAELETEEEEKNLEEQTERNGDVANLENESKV
Sequence (P48549 whole entry, looked up): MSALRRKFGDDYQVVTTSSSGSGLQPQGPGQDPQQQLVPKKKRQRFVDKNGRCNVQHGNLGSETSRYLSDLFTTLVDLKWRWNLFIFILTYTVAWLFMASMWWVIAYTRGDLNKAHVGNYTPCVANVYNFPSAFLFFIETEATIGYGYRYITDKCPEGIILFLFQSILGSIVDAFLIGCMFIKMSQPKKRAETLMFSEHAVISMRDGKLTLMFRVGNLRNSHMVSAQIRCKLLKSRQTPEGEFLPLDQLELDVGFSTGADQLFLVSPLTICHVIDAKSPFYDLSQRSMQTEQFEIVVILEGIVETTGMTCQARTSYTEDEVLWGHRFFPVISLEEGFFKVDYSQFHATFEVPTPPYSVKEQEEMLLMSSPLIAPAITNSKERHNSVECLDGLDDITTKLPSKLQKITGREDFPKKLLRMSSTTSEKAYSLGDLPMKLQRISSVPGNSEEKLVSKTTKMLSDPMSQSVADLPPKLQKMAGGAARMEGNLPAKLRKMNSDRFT

| SMILES | manual score |
| --- | --- |
| COc1cccc(C(=O)NCc2cn3ccsc3n2)c1 | 0 |
| CC(C)n1c(NCc2c[nH]c3ccccc23)nc2ccccc21 | -1 (active) |
| CCn1c(SCC(=O)c2cc(C)n(CC3CCCO3)c2C)nc2ccccc21 (stereo unspecified) | -1 (active) |
| Fc1ccccc1/C=N/NC(=S)Nc1ccc(Cl)cc1Cl | 0 |
| COC(=O)c1c(NS(=O)(=O)c2ccc(C)cc2)sc2c1CCC(C)C2 (stereo unspecified) | 0 |
| CCN(CC)c1ccc2cc(-c3nc4ccccc4[nH]3)c(=O)oc2c1 | 3 |
| Cc1c(C(=O)NC(=S)Nc2ccccc2N2CCCC2)cccc1[N+](=O)[O-] | 0 |
| O=C(NC(=Nc1ccccc1)N1CCOCC1)Nc1ccccc1 | 1 (active) |
| Brc1ccccc1C1=Nn2c(nnc2-c2ccccc2)SC1 | -1 (active) |
| O=C(Cc1ccccc1)N/N=C/c1cccn1-c1ccc([N+](=O)[O-])cc1 | 1 (active) |
| CC(=O)Nc1ccc(S(=O)(=O)NC(C(=O)O)C2=CCC=CC2)cc1 (stereo unspecified) | 0 |
| COc1ccc(OCc2nc(N)nc(Nc3ccccc3)n2)cc1 | 0 |
| N#C/C(=N\Nc1ccc(Cl)cc1)C(=O)c1ccccc1 | -1 (active) |
| CC(C)C(=O)Nc1ccccc1N1CCN(C(=O)c2ccccc2)CC1 | -1 (active) |
| CCOc1ccc(C(=O)CN2CCN(S(=O)(=O)c3ccc(Br)cc3)CC2)cc1 | 0 |
| O=C(CSc1nc(-c2ccccc2)cc(C(F)(F)F)n1)NCCN1CCOCC1 | 0 |
| N#CCCN(Cc1ccccc1)C(=S)NC(=O)c1ccccc1 | 1 (active) |
| O=C(Nc1nnc(-c2cccs2)o1)c1cccc(C(F)(F)F)c1 | 1 (active) |
| CCOC(=O)c1sc(NC(=S)NC(=O)c2ccco2)nc1C | 1 (active) |
| CC(C)(C)C1CCc2[nH]nc(C(=O)O)c2C1 (stereo unspecified) | 0.5 |
| CN1/C(=C\C=C2/C(=O)Oc3ccccc3C2=O)C(C)(C)c2ccccc21 | 3 |
| O=C(Nc1nnc(-c2ccccc2Cl)o1)c1ccc(S(=O)(=O)N2CCCCCC2)cc1 | 1 (active) |

| SMILES | manual score |
| --- | --- |
| CC(C)c1ccc(-c2noc(C3CCCN(S(C)(=O)=O)C3)n2)cc1 (stereo unspecified) | 0 |
| CC(=O)c1c(C)[nH]c(C(=O)COc2cc(C)cc(C)c2)c1C | 0 |
| CCCc1cc(-c2n[nH]c(=S)n2CC(C)C)cs1 | 0 |
| CCCCOc1ccc(C(=O)NNC(=S)NC(=O)CC)cc1 | 1 (active) |
| CC(C)(C)c1ccc(OCCON2C(=O)CCC2=O)c(Cl)c1 | 0 |
| Cc1ccc(NC2CC(=O)N(CCc3ccccc3)C2=O)cc1 (stereo unspecified) | 0 |
| CCCn1c(=N)n(CC(O)COc2cccc(C)c2)c2ccccc21 (stereo unspecified) | -1 (active) |
| FC(F)(F)c1ccc2nnc(-c3c(Cl)cccc3Cl)n2c1 | 0 |
| Oc1[nH]c2ccccc2c1N=NC(=S)NCCc1ccccc1 | 0 |
| Fc1ccc(-c2nnc3ccc(N4CCc5ccccc5C4)nn23)cc1 | 0 |
| Cc1nc2c(-c3ccccc3)c(C)[nH]n2c(=O)c1Cl | 0 |
| Cc1cccc(NC(=S)NC(=O)c2cccs2)n1 | 1 (active) |
| Cc1ccc(C)c(Nc2c([N+](=O)[O-])cc(C(=O)N3CC(=O)Nc4ccccc43)cc2[N+](=O)[O-])c1 | 0 |
| Nc1nnc(C(=O)c2ccccc2N)s1 | 0 |
| C/C(CC(O)c1ccc2ccccc2n1)=N/O (stereo unspecified) | 0 |
| CC(=O)Nc1ccc(SCC(=O)c2cc(C)n(-c3ccccc3F)c2C)cc1 | 0 |
| COC(=O)c1ccccc1NC(=S)NC(NC(=O)c1ccccc1[N+](=O)[O-])C(Cl)(Cl)Cl (stereo unspecified) | 0 |
| C=CCN(CC=C)C(=S)NC(=O)c1ccc(-c2ccccc2)cc1 | 1 (active) |
| CC1(C)Cc2ccccc2-c2nnc(SCC(=O)N3CCN(c4ccccc4)CC3)n21 | 0 |
| CC1CN(C(=O)C2CCCCC2)C(C)CN1C(=O)C1CCCCC1 (stereo unspecified) | 0 |
| O=C(NN=C1c2ccccc2-c2ccccc21)c1ccccc1Br | 0 |
| O=C(NCc1ccc2c(c1)OCO2)C1CCN(Cc2cnn(-c3ccccc3)c2-n2cccc2)CC1 | -1 (active) |

| SMILES | manual score |
| --- | --- |
| O=C(COc1ccccc1)NC(=S)Nc1ccc2c(c1)Cc1ccccc1-2 | 0 |
| CC(C)C(C)(C#N)NC(=O)CSc1ncnc2sc(-c3ccccc3)cc12 (stereo unspecified) | 0 |
| O=C(N/N=C\c1cc(Br)c(Br)o1)c1cncc(Br)c1 | 1 (active) |
| Cc1ccc(NC(=O)CSc2nnc(CCNC(=O)OC(C)(C)C)o2)c(C)c1 | 0 |
| CCCCN(CCCC)c1ccc(C(=O)c2ccccc2C(=O)O)c(O)c1 | 0 |
| C=CCn1c(N)c(C(=O)OC(C)(C)C)c2nc3ccccc3nc21 | 0 |
| CCOc1ccc2nc(/N=C/c3c(C)[nH]n(-c4ccccc4)c3=O)sc2c1 | 1 (active) |
| O=c1c(-c2ccccc2)nc(-c2ccccc2)cn1O | 1 (active) |
| O=C(c1ccc(CS(=O)(=O)c2ccc(Br)cc2)o1)N1CCN(c2ncccn2)CC1 | 0 |
| Cc1cccc(C(=O)NC(=S)NNC(=O)c2ccccc2Cl)c1 | 1 (active) |
| O=C(NCCCN1CCN(c2cccc(Cl)c2)CC1)c1cccc(N2CCCC2=O)c1 | 0 |
| CCn1c2ccccc2c2cc(/C=N/n3cn[nH]c3=S)ccc21 | 0 |
| Cc1ccc(/C=N/n2c(-c3cccs3)n[nH]c2=S)cc1 | 1 (active) |
| CN1C(=O)NC(c2ccccc2)C2=C1CN(Cc1ccccc1)C2=O (stereo unspecified) | 0 |
| CC(/C=N/n1c(COc2ccccc2)n[nH]c1=S)=C\c1ccccc1 | 0 |
| CC(C)N(CCn1c(=S)[nH]c2ccccc2c1=O)C(C)C | 0 |
| CCCN(CCC)CCCOC(=O)c1ccc(Cl)cc1Cl | -1 (active) |
| COc1ccc(-n2c(=S)[nH]c3ccccc32)cc1 | 0 |
| COc1cc(OC)c(-c2c3cc(O)c(=O)cc-3oc3cc(O)c(O)cc23)cc1OC | 3 |
| CC(C)CC(=O)NC(=S)Nc1nc(-c2cccc3ccccc23)cs1 | 0 |
| O=C(Nc1nnc(-c2ccc(Cl)cc2)o1)c1nc2ccccc2s1 | 1 (active) |
| Cc1cc([N+](=O)[O-])ccc1-c1ccc(C2Nc3ccccc3C(=O)N2O)o1 (stereo unspecified) | 0 |

| SMILES | manual score |
| --- | --- |
| CC1Oc2ccccc2C=C1/C=N/NC(=O)c1ccccc1 (stereo unspecified) | 0 |
| Cc1cccc(NC(=S)N2CCC(C(=O)c3ccc(F)cc3)CC2)c1C | 0 |
| C/C(=N\O)C(C)NC(=O)c1ccccc1 (stereo unspecified) | -0.5 |
| CCCCCC/C(C)=C1/SC(=S)NC1=O | 1 (active) |
| CCCOc1ccc(C(=O)NNC(=S)NC(=O)CC)cc1 | 1 (active) |
| COc1cccc(NC(=O)COc2ccc(C)cc2)c1 | 0 |
| CCOC(=O)c1c(-c2ccc(C)o2)csc1NC(=S)NC(=O)c1cccs1 | 0 |
| O=C(Nc1nnc(-c2ccc3c(c2)CCCC3)o1)c1ccc(Cl)cc1Cl | 1 (active) |
| C=CCNC(=S)Nc1nc2c(cc1C(=O)OCC)CCCC2 | 1 (active) |
| O=C(Nc1ccc(F)cc1)c1cccc2c1C(=O)N(Cc1ccccn1)C2 | 0 |
| CCc1cc2cc(C)ccc2nc1SCC(=O)N1CCN(C(=O)c2ccco2)CC1 | 0 |
| COc1cccc2sc(Nc3nnc(-c4cccs4)o3)nc12 | 1 (active) |
| COc1ccc(Br)cc1CNC(=O)Nc1cccs1 | 1 (active) |
| COc1ccc(OC)c(NC(=O)C2CC(=O)N(c3ccc(Br)cc3)C2)c1 (stereo unspecified) | 0 |
| CCc1ccc(/C=C/C(=O)c2cc(Br)ccc(=O)c2O)cc1 | 1 (active) |
| O=C(CCSCc1cccc(Cl)c1)NCCc1ccc(Cl)cc1 | 1 (active) |
| Cc1ccc(S(=O)(=O)n2cnc3cc([N+](=O)[O-])ccc32)cc1C | 0 |
| Fc1ccc2nc(Nc3nc4c(F)cc(F)cc4s3)sc2c1 | 0 |
| O=C(Nc1nc(-c2ccccc2)c(-c2ccccc2)o1)c1ccc(F)cc1 | 1 (active) |
| CSc1cccc(NC(=O)CN(c2ccc(C)cc2C)S(C)(=O)=O)c1 | 1 (active) |
| C=CCN(CC=C)S(=O)(=O)c1ccc(NC(=S)NC(=O)c2ccco2)cc1 | 0 |
| Cc1ccccc1-c1nc(CN2CCC(C(=O)NCc3ccco3)CC2)c(C)o1 | -1 (active) |

| SMILES | manual score |
| --- | --- |
| Oc1oc(-c2cccc3ccccc23)nc1/C=N/c1nccs1 | 0 |
| COc1cc2cnncc2cc1OC | 0 |
| COc1ccc(CN(C)CC(=O)NC(=O)NCc2ccccc2)cc1OC | 0 |
| O=C(O/N=C\c1ccc(N2CCCCC2)c([N+](=O)[O-])c1)c1c(F)cccc1F | 0 |
| Cc1ccn2c(NC3CCCCC3)c(C(C)C)nc2c1 | -1 (active) |
| CC1CC(C)CN(C(=S)Nc2ccc(SC(F)F)cc2)C1 (stereo unspecified) | 1 (active) |
| CC(C)C(=O)OCC(=O)Nc1ccc(N=Nc2ccccc2)cc1 | 0 |
| CCc1c(C)c(C#N)c2nc3ccccc3n2c1NCc1ccco1 | -1 (active) |
| O=C(NNC(=O)c1cc(-c2ccccc2)n(-c2ccccc2)n1)c1cccc([N+](=O)[O-])c1 | 0 |
| c1ccc(-c2nnc3n2NC(c2ccc4c(c2)OCO4)S3)cc1 (stereo unspecified) | 1 (active) |
| CCCN(CCC)C(=S)NC(=O)c1ccc(-c2ccccc2)cc1 | 1 (active) |
| CCc1ccc(-c2nc(CN3CCC(C(=O)NCc4ccco4)CC3)c(C)o2)cc1 | -1 (active) |
| COCc1nnc(NC(=O)C(C)C)s1 | 0 |
| Cc1ccc(OCC(=O)N/N=C/c2cccn2C)cc1 | 0 |
| CC(C)COn1c(=S)[nH]c2ccccc2c1=O | 1 (active) |
| O=C(NC(=S)Nc1ccc(Cl)cn1)c1cccs1 | 0.5 |
| Cc1ccc(/C=N/Nc2nc(Cl)c(Cl)cc2Cl)s1 | 0 |
| CC(Nc1ccc(Br)cn1)c1cc(Cl)ccc1O (stereo unspecified) | 0 |
